The panel holds about 79,000 compounds, 15% with a hit somewhere; the sample as a whole holds those more often. Active and inactive are the calls of the source. Rule as the data show it: active = growth inhibition above about 70%; inactive = the rest.
Columns and labels:
[1] = NCI Yeast Anticancer Drug Screen. Data for the rad50 strain (AID 155);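 also: 0% = growth of vehicle-only cultures of the same strain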; conditions: S. cerevisiae rad50 strain growth inhibition; at 50.0 µM; hits give high values
Summary of the method: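 Compounds were tested on a yeast strain with an engineered DNA damage repair alteration; the reported value is growth inhibition normalised to vehicle treatment.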

[2] = NCI Yeast Anticancer Drug Screen. Data for the mec2-1 strain (AID 157); conditions: S. cerevisiae mec2-1 strain, at 50.0 µM, hits give high values
Summary of the method: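 Strain: mec2-1 (DNA repair/cell cycle alteration). Compound exposure, then growth measured; inhibition expressed relative to vehicle.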

[3] = NCI Yeast Anticancer Drug Screen. Data for the sgs1 mgt1 strain (AID 161);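 also: 0% = growth of cultures given vehicle only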; conditions: S. cerevisiae sgs1 mgt1 strain, at 50.0 µM, hits give high values
Summary of the method: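 Read-out: growth inhibition vs vehicle controls. Cells: mutant yeast strain deficient in DNA damage repair.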

[4] = NCI Yeast Anticancer Drug Screen. Data for the cln2 rad14 strain (AID 165);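 also: 0% = growth equal to vehicle treated cultures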; conditions: S. cerevisiae cln2 rad14 strain, at 50.0 µM, hits give high values
Summary of the method: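 Compounds are applied to the cln2 rad14 yeast strain, and growth is then compared with that of vehicle-treated cultures to give inhibition.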

[5] = NCI Yeast Anticancer Drug Screen. Data for the bub3 strain (AID 167); conditions: S. cerevisiae bub3 mutant strain, at 50.0 µM, hits give high values
Summary of the method: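 Growth of a checkpoint-deficient yeast mutant is measured after compound exposure. Values represent inhibition relative to vehicle.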

[6] = NCI Yeast Anticancer Drug Screen. Data for the mlh1 rad18 strain (AID 175); conditions: S. cerevisiae mlh1 rad18 strain growth inhibition; at 50.0 µM; hits give high values
Summary of the method: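 Read-out is yeast growth inhibition, calculated against vehicle-only controls. The compound was applied to a strain engineered with DNA damage repair alterations.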

Measured: growth inhibition

Nc1nc(C(=O)O)c(N=Nc2ccccc2)c(=O)[nH]1
inactive: [1] 31.1% | [2] -10.2% | [3] 7.35% | [4] 24.4% | [5] -16.1% | [6] -20.8%

C=CCOC(=O)C(O)C=C (centres undefined)
inactive: [1] 7.9% | [2] -12.3% | [3] 2.3% | [4] 16.4% | [5] -1.6% | [6] 11.6%

CCCCCCCCN1N=C(C)CCC1=O
inactive: [1] -7.55% | [2] -9.2% | [3] -0.45% | [4] -23.7% | [5] -25.7% | [6] -8.55%

CN(C)c1nnnn1-c1ccccc1
inactive: [1] 5.15% | [2] 5.05% | [3] 12.3% | [4] -21.9% | [5] 9.5% | [6] 0.45%

Cc1ccc(S(=O)(=O)OCC2C(COS(=O)(=O)c3ccc(C)cc3)C3CCC2C2C3C3C2C2(C)C(=O)C3(C)C(c3ccccc3)=C2c2ccccc2)cc1 (centres undefined)
inactive: [1] 0.35% | [2] -5.2% | [3] 4.2% | [4] -5.7% | [5] -5.5% | [6] 12.3%

COC(=O)NN=C1C(C)(C)C(=O)C1(C)C
inactive: [1] -20.7% | [2] -21.8% | [3] -25.4% | [4] 6.05% | [5] -29.4% | [6] -20.1%

CC(=O)OCc1ccc2ccccc2c1
inactive: [1] -9.35% | [2] -29.7% | [3] -10.8% | [4] -3.2% | [5] -7.65% | [6] -14.7%

CC(C)(C)OC(=O)NC(Cc1ccccc1)C(=O)OCN1C(=O)C2C3C=CC(C2C1=O)C1C2C(=O)N(COC(=O)C(Cc4ccccc4)NC(=O)OC(C)(C)C)C(=O)C2C31 (centres undefined)
inactive: [1] 26.8% | [2] -4.1% | [3] -0.5% | [4] -6.55% | [5] 8.25% | [6] 20.4%

COc1ccc(/C(=N/NS(=O)(=O)c2ccc([N+](=O)[O-])cc2)C2COC(=O)C2)cc1OC (centres undefined)
inactive: [1] 6.15% | [2] -9% | [3] 3.25% | [4] -13.4% | [5] 14% | [6] 2.25%

Cc1ccc(C(=O)Oc2ccccc2)cc1N=NN(C)C
inactive: [1] -20.7% | [2] -49% | [3] -56.8% | [4] 25.5% | [5] -29.8% | [6] -24.1%

O=C(CCl)N1CCC(CC2(c3cc4ccccc4[nH]3)OCCO2)CC1
inactive: [1] -0.95% | [2] 15.2% | [3] 29.9% | [4] -5.05% | [5] 10.1% | [6] 1.15%

CSc1nnc(SC)s1
inactive: [1] -3.3% | [2] -22.6% | [3] -18.8% | [4] 22.9% | [5] 1.4% | [6] -9.35%

COC1(OC)C(c2ccc([N+](=O)[O-])cc2)C([N+](=O)[O-])C1(OC)OC (centres undefined)
inactive: [1] -14.1% | [2] -16.1% | [3] -32% | [4] -11.4% | [5] -8.4% | [6] -17.6%

CC(CC(=O)O)C1(C)C2CCCCC2C2CCCCC21 (centres undefined)
inactive: [1] -6.2% | [2] -9.6% | [3] 5.75% | [4] -13.3% | [5] -4.15% | [6] -2.8%

COc1ccc(C2C(C)C(=O)C(C)C(c3ccc(OC)cc3)N2N=O)cc1 (centres undefined)
inactive: [1] 3.15% | [2] 6.4% | [3] 15.6% | [4] -1.2% | [5] 26.6% | [6] 32.8%

CCCC1([N+](=O)[O-])CCC(C)(O)C(C(C)=O)C1 (centres undefined)
inactive: [1] -4.3% | [2] -3.8% | [3] 0.9% | [4] -3.35% | [5] -4.8% | [6] 17.4%

CCCCN(C)C(=O)C1=C(C)NC(C)=C(C(=O)N(C)CCCC)C1
inactive: [1] -1.45% | [2] -26.4% | [3] -12.2% | [4] -20.3% | [5] -16.2% | [6] -58%

CCN(CC)C(COC(=O)Nc1ccccc1)COC(=O)Nc1ccccc1
inactive: [1] 1.85% | [2] -2.3% | [3] 0.6% | [4] -13.8% | [5] -18.9% | [6] 3.05%

CNC(=S)N(C)c1ccccc1
inactive: [1] 0.6% | [2] -9.85% | [3] -15.9% | [4] -57.4% | [5] 8.05% | [6] -23.3%

CN1CCN(CN2C(=O)C3C4C=CC(C3C2=O)C2C(=O)N(CN3CCN(C)CC3)C(=O)C42)CC1 (centres undefined)
inactive: [1] 18.1% | [2] 5.95% | [3] 13.5% | [4] -0.85% | [5] 14.6% | [6] 16.9%

ClC1CC2CCC1C2Br (centres undefined) (tested in a mixture with another compound)
inactive: [1] -19.6% | [2] -14.2% | [3] -21.1% | [4] -31.9% | [5] -0.45% | [6] -17.1%

O=[N+]([O-])c1c(O)c2nonc2c2nn(-c3ccccc3)nc12
inactive: [1] 1.7% | [2] 15% | [3] 55.4% | [4] 25.8% | [5] -15.7% | [6] -15.4%

O=C(O)C1CC2C3CCC2C1C3=O (centres undefined)
inactive: [1] -8.8% | [2] -26.3% | [3] 23.1% | [4] 4.4% | [5] -2.8% | [6] -34.7%

COC(=O)c1nnn(-c2cccc(Cl)c2)c1C(=O)c1ccc(Cl)c(Cl)c1
inactive: [1] -6.55% | [2] 5.55% | [3] 7.5% | [4] -5.25% | [5] -8.9% | [6] 11.8%

O=c1oc2ccc(Cl)cc2c(OCCO)c1Cl
inactive: [1] -5.2% | [2] 4.55% | [3] -4.45% | [4] -0.5% | [5] -5.95% | [6] -1.15%

COc1cc(N=C2C=CC(=O)C=C2)c2ncccc2c1
inactive: [1] 2.95% | [2] 1.05% | [3] 4.1% | [4] -33.1% | [5] -0.7% | [6] 3.75%

COc1cc2c(cc1O)C1CC(CC3CCCCN31)OC(=O)/C=C\c1ccc(O)c-2c1 (centres undefined)
inactive: [1] -28.1% | [2] -48.3% | [3] -31.2% | [4] 20.8% | [5] -43.9% | [6] -54.2%

CC(=O)Oc1ccc(C(=O)c2ccc(OC(C)=O)cc2)cc1
inactive: [1] -7.5% | [2] -16.6% | [3] 6.25% | [4] -22.4% | [5] -4.45% | [6] 22.2%

CCc1ccc(NC(=S)NC(=O)C(C)Oc2ccccc2)cc1 (centres undefined)
inactive: [1] 39.5% | [2] 21.6% | [3] 54.7% | [4] 15.1% | [6] 8.9%
active: [5] 78.8%

CCOC(=O)CCN1C(=O)C(=O)N(c2ccc(OC)cc2)C1=S
inactive: [1] -7% | [2] -6.6% | [3] 3.75% | [4] -57.1% | [5] 5% | [6] -5.6%

CCCCn1c(N)n[nH]c1=S
inactive: [1] 20.5% | [2] 8.55% | [3] 1.55% | [4] -52.5% | [5] -7.25% | [6] -5.9%

Cc1c(Cl)c(=O)oc2cc(OCC(O)COC(C)C)ccc12 (centres undefined)
inactive: [1] -23.7% | [2] -30.9% | [3] -36.3% | [4] -23.2% | [5] -13.3% | [6] -25.4%

COc1cccc(C(F)(F)F)c1
inactive: [1] -3.1% | [2] 10.3% | [3] -10.3% | [4] -6.85% | [5] 19.4% | [6] -13%

C[N+](C)(C)/N=C(/c1ccccc1)C1CCCCC1
inactive: [1] -20.2% | [2] -2.1% | [3] -4.35% | [4] -43.5% | [5] 0.4% | [6] 7.7%

O=C(O)c1cc(S(=O)(=O)O)ccc1O
inactive: [1] 9.7% | [2] 18% | [3] -9.9% | [4] -29.9% | [5] -16.7% | [6] -13.2%

O=S(=O)(c1ccc(N=Cc2cccs2)cc1)c1ccc(N=Cc2cccs2)cc1
inactive: [1] -13.2% | [2] -22.1% | [3] -10.1% | [4] 10.7% | [5] 5.35% | [6] -13.8%

COc1c(Cl)cc([N+](=O)[O-])cc1Cl
inactive: [1] -3.5% | [2] 0.15% | [3] 3.1% | [4] -34.7% | [5] -18.5% | [6] -12.4%

CC1CC(C)OC2(CCCC2)O1 (centres undefined)
inactive: [1] 8.45% | [2] -8.05% | [3] 2.2% | [4] -12.8% | [5] 4.05% | [6] -5.3%

Brc1cccc(CCOCc2ccccc2)c1
inactive: [1] 8.45% | [2] -11.6% | [3] -4.3% | [4] 2.05% | [5] 0.5% | [6] -3.9%

From PubChem BioAssay (NCI)
